Compound activity: PubChem, National Center for Advancing Translational Sciences (NCATS)
An excerpt weighted towards active compounds, which were near 2.4% of everything screened.
D2 PAM-1 = HTS Assay for Positive Allosteric Modulators of the Human D2 Dopamine Receptor: Primary Screen for Potentiators. HEK293 T-REx D2, calcium flux, EC20 dopamine potentiation. potentiation, % at 10 µM. 340,000 compounds, 0.34% hits. AID 485347, 2010;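 active = potentiation over 3 SD above the plate norm, cut at about 30% in these data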; note: 0% is about no effect
Target sequence (P14416 whole entry, looked up): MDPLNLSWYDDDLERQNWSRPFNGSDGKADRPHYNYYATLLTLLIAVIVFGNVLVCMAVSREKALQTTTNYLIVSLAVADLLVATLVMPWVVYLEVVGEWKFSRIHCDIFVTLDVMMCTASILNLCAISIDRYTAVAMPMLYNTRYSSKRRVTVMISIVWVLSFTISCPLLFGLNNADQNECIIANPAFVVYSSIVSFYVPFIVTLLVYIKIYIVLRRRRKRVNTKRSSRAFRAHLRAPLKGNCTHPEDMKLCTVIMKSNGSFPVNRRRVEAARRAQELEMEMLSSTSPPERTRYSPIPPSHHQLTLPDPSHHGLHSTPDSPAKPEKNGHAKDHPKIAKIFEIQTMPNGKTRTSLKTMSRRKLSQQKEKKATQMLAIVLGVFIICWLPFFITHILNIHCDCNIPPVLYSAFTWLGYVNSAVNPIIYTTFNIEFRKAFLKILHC
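Primary screen. Calcium kinetics in induced HEK293 T-REx D2 cells: compound pre-addition 180 s, EC20 dopamine, 180 s more.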
D2 ag-1 = Beta-Arrestin HTS for Positive Allosteric Modulators of the Human D2 Dopamine Receptor: Agonists. D(2) dopamine receptor (Homo sapiens), P14416. DiscoveRx PathHunter D2 beta-arrestin, luminescence, 90 min; 100% = 57 uM dopamine signal. activation, % (concentration not given with the values). 360,000 compounds, 0.084% hits. AID 624465, 2012; in the data active = activation above about 40%; inconclusive = between about 15% and that limit
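Agonist mode: compounds alone added to overnight-plated D2 PathHunter cells for 90 min at 37 C, with 57 uM final dopamine (EC100) defining full response. Beta-arrestin recruitment detected by chemiluminescent reagent, read after 1 h at ambient temperature.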
D2 antag = HTS Assay for Allosteric Antagonists of the Human D2 Dopamine Receptor: Primary Screen for Antagonists | D(2) dopamine receptor (Homo sapiens), P14416 | HEK293 TREx D2 cells, calcium flux, dopamine EC80 | inhibition, % at 10 µM | 340,000 compounds, 2% hits | AID 485344, 2010; in the data active = inhibition above about 30%; inactive = below that, where a call was filed; note: 0% is about no effect
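In this primary screen, negative modulation is detected by tracking calcium flux after an EC80 dopamine challenge in inducible HEK293 T-REx D2 cells preexposed to test compound for 180 s.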
D2 ag-2 = HTS Assay for Allosteric Agonists of the Human D2 Dopamine Receptor: Primary Screen for Agonists. HEK293 T-REx D2 cells, calcium flux agonist mode. 340,000 compounds, 0.53% hits. activation, % at 2 µM. D(2) dopamine receptor (Homo sapiens), P14416;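 active = activation over 3 SD above normal in the single-dose calcium agonist read, cut at about 30% in these data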; note: 0% is about no effect
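HEK293 Trex D2 cells, tetracycline-induced, o/n 30 C 5% CO2; no-wash Ca dye, RT 30–90 min; 10-cycle baseline, 23 nl cpd added, kinetic Ca read 180 s; agonist hits = positive Ca response.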
D2 PAM-2 = Beta-Arrestin HTS for Positive Allosteric Modulators of the Human D2 Dopamine Receptor: Potentiators | D(2) dopamine receptor (Homo sapiens), P14416 | DiscoveRx D2 beta-arrestin cells, luminescence, 90 min; 100% = 57 uM dopamine signal | potentiation, % (concentration not given with the values) | 360,000 compounds, 0.23% hits | AID 624464, 2012; in the data active = potentiation above about 50%; inconclusive = mostly about 30% to 49%
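D2 cells co-treated with compound plus 50 nM dopamine (EC20) for 90 min at 37 deg C to detect potentiation. Beta-arrestin recruitment was read as enzyme-fragment luminescence after 1 h at ambient temperature. Full response was set by 57 uM dopamine.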
An asterisk follows results filed as active; u = inconclusive; x = not tested or not shown.

SMILES | D2 PAM-1 | D2 ag-1 | D2 antag | D2 ag-2 | D2 PAM-2
Cc1nc2c(-c3ccccc3)c(C)[nH]n2c(=O)c1Cc1ccccc1 | -19 | 5 | 43* | 0 | -13
Cc1ccc(Nc2nc(C(N)=O)c(NC(=O)c3ccccc3Br)s2)cc1 | -2 | x | x | x | x
CCn1nnnc1SCC(=O)N1CCCCC1 | 2 | -3 | -2 | 0 | -1
COc1ccc(NC(=O)c2ccc(-c3ccccc3Cl)o2)cc1 | -17 | -3 | 42* | -1 | -25
CCc1cccc(C)c1NC(=O)C1CCN(c2nnc(C)c3c(C)n(-c4ccccc4)nc23)CC1 | 10 | x | x | 0 | x
CN(CCC1CCOCC1)C(=O)c1cc(COc2c(F)cccc2F)on1 | 2 | 2 | 31* | 1 | 3
CCC(C)(C)n1nnnc1C(c1ccc(O)c(OC)c1)N1CCc2ccccc2C1 (configuration not stated) | 2 | -1 | 35* | 0 | -10
CN(C)CCCNc1oc(-c2ccccc2Cl)nc1S(=O)(=O)c1ccccc1 | -31 | -2 | 86* | 1 | -2
COc1ccccc1C(=O)Nc1nc(-c2ccc(S(=O)(=O)N3CCOCC3)cc2)cs1 | 5 | 9 | 2 | 1 | 56*
COc1ccc(CCNC(=O)C2CC(=O)N(C3CCCCCCC3)C2)cc1OC (configuration not stated) | -23 | -3 | 93* | 0 | 0
CCOc1ccccc1OCCN1CCCC1 | -1 | -2 | -3 | 1 | -65
Cc1ccc(/C=C/C(=O)N2CC(=O)Nc3ccccc32)o1 | 33* | -1 | -9 | -1 | -3
S=C(Nc1ccccc1)NC1CCN(Cc2ccccc2)CC1 | -27 | -4 | 92* | 1 | -39
CC(CCO)Nc1nc2c(c(=O)n(C)c(=O)n2C)n1Cc1ccc(Br)cc1 (configuration not stated) | 10 | x | x | -1 | x
COc1ccc(Nc2nc(N)nc(CN3CCC(C)CC3)n2)cc1 | -6 | -3 | -3 | 0 | -17
COc1ccccc1NC(=O)NCCN1CCN(c2cccc(Cl)c2)CC1 | -21 | -3 | 53* | 10 | -22
O=C(O)c1cc2c(s1)-c1ccccc1OC2 | -2 | -1 | -8 | 0 | -12
N#Cc1c(NC(=S)NC(=O)c2ccccc2)sc2c1CCN(CCc1ccccc1)C2 | -4 | x | 0 | 44* | x
N/C(=N\OC(=O)c1ccc(Cl)cc1)c1ccccn1 | 4 | 15 | -13 | 1 | 16
COc1ccccc1OCC(=O)Nc1ccc2c(c1)OCO2 | 0 | -8 | 32* | 0 | -7
CCOc1ccccc1NC(=O)c1ccc(CN2CCc3ccccc3C2)cc1 | -19 | -1 | 54* | 1 | -20
CCOC(=O)c1ccc(NC(=O)CSc2cc(-c3ccccc3)nc(C)n2)cc1 | 7 | x | x | 4 | x
Cc1ccc(OCC(=O)Nc2nnc(S(=O)(=O)N3c4ccccc4CC3C)s2)cc1 (configuration not stated) | 0 | x | x | 0 | x
O=C(c1cccc(C(F)(F)F)c1)C1CCCN(Cc2cccn2-c2ncccn2)C1 (configuration not stated) | -9 | 0 | 32* | -1 | -7
COc1ccc(N2CC(NC(=O)COc3ccccc3)CC2=O)cc1OC (configuration not stated) | -13 | x | x | 1 | x
SMILES | D2 PAM-1 | D2 ag-1 | D2 antag | D2 ag-2 | D2 PAM-2
COc1ccc(CN2CCC(C(=O)c3ccc(F)cc3)CC2)cc1 | -31 | 3 | 78* | 1 | -83
CC1(C)CC(=O)c2cc(-c3nc(-c4ccc(Cl)cc4)cs3)c(=O)n(-c3ccc(Cl)cc3)c2C1 | -1 | x | x | 1 | x
COc1ccc(CCn2c(N)cc(=O)[nH]c2=S)cc1OC | 34* | -3 | -16 | 0 | -20
CC(C)C(=O)N(c1cc2sc(=O)oc2c2ccccc12)S(=O)(=O)c1cccs1 | -7 | u | -12 | 1 | 75*
O=[N+]([O-])c1ccc(S(=O)(=O)N2CCC3(CC2)OCCN3S(=O)(=O)c2cccs2)cc1 | 0 | 14 | 10 | 0 | 72*
O=C(Nc1ccc(F)cc1F)C(Cc1ccccc1)N1Cc2ccccc2C1=O (configuration not stated) | 4 | x | x | 0 | x
CCC1CN(C(=O)N2CCC(C(=O)NCCc3ccc(OC)cc3OC)CC2)c2cc(C)ccc2O1 (configuration not stated) | 16 | x | x | 1 | x
O=C(CN1CCN(c2cccc(Cl)n2)CC1)N1CC(O)CO1 (configuration not stated) | -3 | 0 | 3 | 0 | -8
CCc1cccc2c(-c3ccc(F)cc3)nc(SCC(=O)Nc3ccccc3)nc12 | 6 | x | x | 2 | x
CCCCOC(=O)/C(=C\c1ccc([N+](=O)[O-])o1)NC(=O)c1ccccc1 | 36* | 0 | -14 | 0 | 15
CCN(CC)c1ccc(/C=C2\C(=N)N3N=C(CC(=O)N4CCOCC4)SC3=NC2=O)cc1 | -5 | -1 | 8 | 33* | -2
Nc1nc(CSc2nnnn2-c2ccccc2)nc(N2CCCc3ccccc32)n1 | -6 | -3 | 0 | 8 | -11
COc1ccc(-c2csc(NC(=O)CN3C(=O)NC4(CCCC4)C3=O)n2)cc1 | -14 | 1 | 38* | 0 | 2
CCOC(=O)C1CCCN(Cc2nc(N)nc(Nc3ccccc3OC)n2)C1 (configuration not stated) | -10 | -4 | 34* | -1 | -6
C=C(C)C(=O)Nc1cccc(C2=NOC3(C2)C[C@@H](C(N)=O)N(C(=O)c2cc([N+](=O)[O-])cc([N+](=O)[O-])c2)C3)c1 (some centres not stated) | 11 | 12 | -14 | 0 | 84*
CSc1ccccc1NC(=O)C1=CC(c2ccc3c(c2)OCO3)=NS(=O)(=O)N1C | 3 | x | x | 1 | x
O=S1(=O)CCOC[C@H](CC2CCCCC2)N1Cc1cccc(Cl)c1 | 9 | -1 | -15 | 0 | -5
CN1CCN(C(=O)c2c(O)c3cccc4c3n(c2=O)CC4)CC1 | -4 | -3 | 5 | 0 | -2
CN1CCc2nc(SCCOc3ccccc3)c(C#N)cc2C1 | x | -3 | 31* | 0 | -23
COc1ccc(S(=O)(=O)NC(C)C(=O)N2CCCC2)cc1Cl (configuration not stated) | 5 | 0 | -2 | 1 | -4
O=C1N[C@@H](Cc2cnc[nH]2)C(=O)N2CCC[C@@H]12 | -1 | -6 | 45* | 2 | -5
Cc1ccc(NC(=O)C(=O)Nc2ccc(C)cn2)nc1 | 0 | 0 | -8 | 0 | -9
